BAZ2B block: inhibitors of human BAZ2B bromodomain; Q9UIF8; AlphaScreen BAZ2B-H3K14Ac peptide displacement; Potency, µM (doses to about 114 µM), for inactives: at the top dose activity change, negative = inhibition, hits mostly inhibitors; 360,000 tested, 4.4% active; AID 504333; note: % is set by controls: 0 for no effect and ±100 for the full control effect; nearly all actives have a fitted effect of over 60% in size
Target sequence (Q9UIF8 whole entry, looked up): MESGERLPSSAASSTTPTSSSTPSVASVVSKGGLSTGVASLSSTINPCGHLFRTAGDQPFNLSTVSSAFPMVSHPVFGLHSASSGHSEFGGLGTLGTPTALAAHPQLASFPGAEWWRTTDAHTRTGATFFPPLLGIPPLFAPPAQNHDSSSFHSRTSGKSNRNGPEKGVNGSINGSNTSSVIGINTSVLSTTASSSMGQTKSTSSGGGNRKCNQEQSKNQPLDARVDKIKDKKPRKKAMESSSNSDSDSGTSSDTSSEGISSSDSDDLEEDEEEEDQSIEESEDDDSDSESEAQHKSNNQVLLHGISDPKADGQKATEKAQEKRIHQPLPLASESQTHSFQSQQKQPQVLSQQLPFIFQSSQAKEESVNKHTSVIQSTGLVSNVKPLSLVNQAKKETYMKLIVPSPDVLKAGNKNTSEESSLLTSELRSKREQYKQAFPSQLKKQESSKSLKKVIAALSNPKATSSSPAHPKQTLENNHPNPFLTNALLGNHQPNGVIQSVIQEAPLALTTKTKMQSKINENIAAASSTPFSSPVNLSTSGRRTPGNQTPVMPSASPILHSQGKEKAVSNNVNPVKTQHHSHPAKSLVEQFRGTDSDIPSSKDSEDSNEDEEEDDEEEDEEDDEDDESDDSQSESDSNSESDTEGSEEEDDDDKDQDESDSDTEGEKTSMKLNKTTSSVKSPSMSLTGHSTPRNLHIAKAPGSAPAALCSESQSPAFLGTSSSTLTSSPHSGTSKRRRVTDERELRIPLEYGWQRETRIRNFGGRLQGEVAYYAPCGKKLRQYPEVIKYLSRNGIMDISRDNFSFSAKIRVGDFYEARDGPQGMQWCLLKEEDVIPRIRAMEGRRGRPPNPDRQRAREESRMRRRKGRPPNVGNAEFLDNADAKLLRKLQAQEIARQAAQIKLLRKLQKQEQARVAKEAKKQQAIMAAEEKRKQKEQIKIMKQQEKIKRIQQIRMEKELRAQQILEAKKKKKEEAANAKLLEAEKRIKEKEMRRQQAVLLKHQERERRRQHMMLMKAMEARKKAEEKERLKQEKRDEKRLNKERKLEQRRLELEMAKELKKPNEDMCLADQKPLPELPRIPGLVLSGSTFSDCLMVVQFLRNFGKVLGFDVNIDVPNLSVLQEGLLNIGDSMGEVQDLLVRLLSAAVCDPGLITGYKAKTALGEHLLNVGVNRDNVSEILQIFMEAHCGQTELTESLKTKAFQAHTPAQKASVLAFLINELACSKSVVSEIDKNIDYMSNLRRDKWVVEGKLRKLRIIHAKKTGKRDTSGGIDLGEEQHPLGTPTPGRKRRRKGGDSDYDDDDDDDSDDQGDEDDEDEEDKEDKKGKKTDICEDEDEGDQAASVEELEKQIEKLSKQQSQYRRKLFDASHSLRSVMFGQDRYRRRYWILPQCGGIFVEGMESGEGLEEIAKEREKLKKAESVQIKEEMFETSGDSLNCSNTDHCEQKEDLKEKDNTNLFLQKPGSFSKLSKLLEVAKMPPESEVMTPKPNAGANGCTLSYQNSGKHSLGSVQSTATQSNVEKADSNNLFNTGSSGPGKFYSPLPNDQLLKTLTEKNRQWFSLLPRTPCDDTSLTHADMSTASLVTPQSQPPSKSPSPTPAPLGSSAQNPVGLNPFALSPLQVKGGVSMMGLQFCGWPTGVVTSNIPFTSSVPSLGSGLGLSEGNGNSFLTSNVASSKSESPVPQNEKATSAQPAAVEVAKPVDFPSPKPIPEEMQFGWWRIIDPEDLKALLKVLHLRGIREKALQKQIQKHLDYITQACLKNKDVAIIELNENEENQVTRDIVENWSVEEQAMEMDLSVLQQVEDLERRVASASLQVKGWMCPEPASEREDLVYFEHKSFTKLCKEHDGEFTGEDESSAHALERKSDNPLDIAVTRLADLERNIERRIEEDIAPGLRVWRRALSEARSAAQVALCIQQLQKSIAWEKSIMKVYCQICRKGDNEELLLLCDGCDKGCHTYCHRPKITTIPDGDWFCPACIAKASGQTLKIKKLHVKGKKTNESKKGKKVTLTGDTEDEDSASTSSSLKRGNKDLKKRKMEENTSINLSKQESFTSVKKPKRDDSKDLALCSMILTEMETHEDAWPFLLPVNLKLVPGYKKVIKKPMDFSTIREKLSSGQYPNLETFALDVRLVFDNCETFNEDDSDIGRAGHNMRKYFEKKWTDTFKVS
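BAZ2B 50 nM plus b-H3(5-23)K14Ac 50 nM, PBS pH 7.4/0.01% Tween-20, 30 min RT; compound added (max 110 uM), 30 min RT; streptavidin donor/Ni-chelate acceptor beads 10 ug/mL final, 20 min dark; AlphaScreen read.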
JMJD2A Tudor: inhibitors of human JMJD2A Tudor domain. O75164. AID 504339. 390,000 tested, 4.4% active. Potency, µM (highest dose often 114 µM), without a hit: at the top dose activity change, negative = inhibition, usual class: inhibitors. AlphaScreen JMJD2A-Tudor / H3K4me3 peptide binding; note: % is set by controls: 0 for no effect and ±100 for the full control effect; nearly all actives have a fitted effect of over 50% in size
TDP1 inh: blocks human tyrosyl-DNA phosphodiesterase 1; Q9NUW8; recombinant TDP1, AlphaScreen DNA substrate cleavage; Potency, µM (titrated, usually from 130 µM), without a hit: at the highest dose activity change, negative = inhibition, usual class: inhibitors; 350,000 tested, 0.28% active; AID 485290; note: % is set by controls: 0 for no effect and ±100 for the full control effect; nearly all actives have a fitted effect of over 40% in size
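Compounds were preincubated with Tdp1 (1 nM final) for 15 min at room temperature before substrate (15 nM final) started a 5 min reaction; beads (10 ug/ml final) were then added for 10 min before AlphaScreen detection.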
HP1b chromo inh: HP1-beta chromodomain-methylated histone interaction inhibition | AID 540317 | AlphaScreen HP1-beta / biotin-H3K9me3 peptide binding | 390,000 tested, 0.56% active | Potency, µM (top dose mostly 114 µM), for the others: at the highest dose activity change, negative = inhibition, usual class: inhibitors | P83916; note: nearly all actives have a fitted effect of over 70% in size
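Compound inhibition of the preformed complex between 50 nM HP1-beta and 50 nM biotinylated H3K9me3 peptide was read by AlphaScreen. Buffer was PBS pH 7.4 with 0.01% Tween-20. Incubations ran 30 min at room temperature, with 10 ug/mL donor/acceptor beads.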
Sfp PPTase inh: inhibitors of Bacillus subtilis Sfp phosphopantetheinyl transferase. Q9F4F7. Biochemical Sfp PPTase activity, qHTS. Potency, µM, without a hit: largest response in the series, negative = inhibition, actives largely listed as inhibitors. 310,000 tested, 3.5% active;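 note: the enzyme is Sfp with the accession as filed and its product quenches rhodamine fluorescence; 0% = enzyme reaction without inhibitor and -100% = no enzyme wells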
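With Hepes-Na pH 7.6 buffer containing 10 mM MgCl2, Sfp (15 nM) modified BHQ-2-YbbR (12.5 uM) using rhodamine-CoA (5 uM). Two reads 30 minutes apart at 525/598 nm yielded each well's rate.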
G9a block: inhibitors of human histone lysine methyltransferase G9a. Q96KQ7. Potency, µM (top dose mostly 102 µM), for the others: at the highest dose activity, negative = inhibition, most hits filed as inhibitors. G9a H3K9 monomethylation, AlphaScreen, 2 h. 350,000 tested, 8.8% active; note: % is set by controls: 0 for no effect and ±100 for the full control effect; nearly all actives have a fitted effect of over 75% in size
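Readings reflect AlphaScreen signal from monomethyl-H3K9 antibody detection. HMT at 20 nM; substrate b-H3K9 500 nM; cofactor SAM 20 uM; 2 h RT reaction; compounds tested as titrations in qHTS with 15 min preincubation.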
Active calls of the source: *; [ ] = dose if it differs, or a comment. The list is not random: actives were taken first. Their share in the collection is about 12%. Calls come from the whole dose curve; as a rule, active = well fitted curve in the direction sought with a large enough effect; inconclusive = small, poorly fitted or top-dose-only effect, or another doubt; inactive = no such curve, though single readings can be large; an effect the other way counts as inactive or inconclusive. Potency is the fitted concentration of half-maximal effect.

What do the screens show for `CCNC(=O)[C@H]1O[C@@H](n2cnc3c(N)ncnc32)[C@H](O)[C@H]1O`?
TDP1 inh: 11.3%[56.1 µM]; G9a block: 51.4%[12.7 µM]

Results for CCN1CCN(Cc2ccccc2C)CC1 ?
BAZ2B block: 5.7%; JMJD2A Tudor: -19.2%; TDP1 inh: 2.2%; HP1b chromo inh: 20.3%; Sfp PPTase inh: 7.3%; G9a block: 2.6%[12.7 µM]

Results for COC(=O)Nc1cccc(OC(=O)Nc2cccc(C)c2)c1 ?
TDP1 inh: -13.2%

What do the screens show for `CCCCn1c(O)c(C=Nc2c(C)n(C)n(-c3ccccc3)c2=O)c(=O)[nH]c1=O`?
BAZ2B block: -1.4%; JMJD2A Tudor: -1.9%; TDP1 inh: 5.3%; HP1b chromo inh: 26.2%; Sfp PPTase inh: 6.9%; G9a block: 56.2µM*

What do the screens show for `COc1cccc(C2=CC(c3cc(Br)ccc3F)n3nnnc3N2)c1` (stereo unspecified)?
BAZ2B block: 8.0%; JMJD2A Tudor: -9.6%; TDP1 inh: 8.5%; HP1b chromo inh: 63.7%; G9a block: 11.2µM*

Results for Cc1c(N=Nc2c(O)n(Cc3ccccc3)c(=O)[nH]c2=O)c(=O)n(-c2ccccc2)n1C ?
BAZ2B block: 10µM*; JMJD2A Tudor: 20µM*; TDP1 inh: 9.5%; HP1b chromo inh: 39.3%; Sfp PPTase inh: 7.2%; G9a block: inconclusive

Results for O=C(Nc1cccnc1)C1CCN(S(=O)(=O)c2cccs2)CC1 ?
BAZ2B block: 1.5%; JMJD2A Tudor: -17.4%; TDP1 inh: -5.1%; HP1b chromo inh: 17.5%; Sfp PPTase inh: 5.3%; G9a block: 16.5%

What do the screens show for `CN(C)c1ccc(C=C2C(=O)NC(=O)NC2=O)cc1[N+](=O)[O-]`?
JMJD2A Tudor: -13.5%[11.4 µM]; TDP1 inh: -5.3%; HP1b chromo inh: 10.6%; Sfp PPTase inh: 25.1µM*; G9a block: inconclusive

Results for CNCCc1ccc(OC)c(OC)c1 ?
BAZ2B block: -7.3%; JMJD2A Tudor: -1.4%; HP1b chromo inh: 35.4%; Sfp PPTase inh: -10.7%; G9a block: inconclusive

What do the screens show for `CCCc1nn(C)c2c1C(c1ccncc1)C(C#N)=C(N)O2` (stereo unspecified)?
BAZ2B block: 7.6%; JMJD2A Tudor: -24.7%; HP1b chromo inh: 35.4%; Sfp PPTase inh: 8.2%; G9a block: inconclusive

Results for CCC(C)C(=O)OC1C(O)C2C(CN3CC(C)CCC3[C@]2(C)O)C2C[C@]34O[C@@]5(O)C(OC(=O)C(C)(O)CC)CCC3(C)C5C(OC(C)=O)C(OC(C)=O)C4[C@@]21O (stereo partly specified) ?
TDP1 inh: 12.4%[56.1 µM]; Sfp PPTase inh: 3.2%; G9a block: 0.5%[2.33 µM]

Results for Cc1ccc(C)c(N2CCN(C(=O)C3CCN(Cc4nc(-c5cccc(Cl)c5)oc4C)CC3)CC2)c1 ?
BAZ2B block: 8.91µM*; JMJD2A Tudor: 39.8µM*; TDP1 inh: 3.5%; HP1b chromo inh: -22.9%; G9a block: inconclusive

How did CCCC1=Nc2cc(C(=O)NCCc3ccc(OC)cc3OC)ccc2Sc2ccccc21 do in these assays?
BAZ2B block: 79.4µM*; JMJD2A Tudor: -27.4%; TDP1 inh: 2.5%; HP1b chromo inh: 6.0%; G9a block: -45.6%[59 µM]

What do the screens show for `Cl/C=C/Cl`?
TDP1 inh: 10.4%

Results for O=C(O)CC(O)(CC(=O)O)C(=O)O ?
JMJD2A Tudor: 79.4µM*; TDP1 inh: 9.0%[56.1 µM]; HP1b chromo inh: 6.0%; Sfp PPTase inh: 4.4%; G9a block: -3.3%[2.33 µM]

How did COc1cc2c3c(c1OC)-c1cc(O)ccc1CC3NCC2 (stereo unspecified) do in these assays?
BAZ2B block: -36.4%; JMJD2A Tudor: 3.4%; TDP1 inh: 4.7%; HP1b chromo inh: 21.9%; Sfp PPTase inh: 16.9%; G9a block: -37.2%[12.7 µM]

Results for c1cncc([C@H]2CCCCN2)c1 ?
TDP1 inh: 13.6%[56.1 µM]; Sfp PPTase inh: 10.1%

How did CC1=CC(=O)NP(=O)(Oc2ccc3ccccc3c2)N1 (stereo unspecified) do in these assays?
JMJD2A Tudor: 44.7µM*; TDP1 inh: 6.2%; HP1b chromo inh: 14.1µM*; Sfp PPTase inh: 7.94µM*; G9a block: 3.55µM*

Results for COc1ccccc1N1CCN(CCc2c[nH]c3cc4c(cc23)OCO4)CC1 ?
JMJD2A Tudor: 25.1µM*; HP1b chromo inh: inconclusive

What do the screens show for `CCC(C)n1c(O)c(/C=N/Nc2ccccc2)c(=O)[nH]c1=S` (stereo unspecified)?
BAZ2B block: inconclusive; JMJD2A Tudor: inconclusive; TDP1 inh: 5.4%; HP1b chromo inh: 5.9%; Sfp PPTase inh: 44.7µM*; G9a block: 1.12µM*

Results for O=c1[nH]c(=O)n(CCC2=CCCCC2)c(O)c1C=NC1CCN(Cc2ccccc2)CC1 ?
BAZ2B block: 0.1%; JMJD2A Tudor: -6.7%; TDP1 inh: -1.0%; HP1b chromo inh: 23.4%; Sfp PPTase inh: 2.4%; G9a block: 17.8%

Results for O=c1[nH]c(=S)n(C2CC2)c(O)c1/C=N/Nc1cccc2ccccc12 ?
BAZ2B block: inconclusive; JMJD2A Tudor: inconclusive; TDP1 inh: 5.5%; HP1b chromo inh: 2.7%; Sfp PPTase inh: 20µM*; G9a block: 1.41µM*

Results for CN1C(=O)C(=Cc2ccc(N(C)C)c([N+](=O)[O-])c2)C(=O)N(C)C1=O ?
BAZ2B block: 14.3%; TDP1 inh: -1.2%; Sfp PPTase inh: 56.2µM*; G9a block: 116.9%[59 µM]

Results for Cc1ccc2c(CN3CC=C(c4ccccc4)CC3)cc(=O)oc2c1C ?
BAZ2B block: -0.8%; JMJD2A Tudor: -24.2%; TDP1 inh: 8.2%; HP1b chromo inh: 12.6%; Sfp PPTase inh: -5.3%; G9a block: 50.1µM*

How did CCN1C[C@]2(C)CC[C@H](O)[C@@]34[C@@H]5C[C@@H]6[C@@H](OC)C[C@@](O)(C5[C@H]6O)[C@@H](C[C@@H]23)[C@@H]14 do in these assays?
TDP1 inh: 0.8%; G9a block: 15.0%[12.7 µM]

How did CCOc1ccc(C(C)=O)cc1Cc1c(O)[nH]c(=S)[nH]c1=O do in these assays?
BAZ2B block: 4.4%; JMJD2A Tudor: 89.1µM*; TDP1 inh: 9.9%; HP1b chromo inh: inconclusive; Sfp PPTase inh: 44.7µM*

What do the screens show for `O=c1[nH]c(=S)n(-c2ccc(F)cc2)c(O)c1/C=N/N1CCOCC1`?
BAZ2B block: inconclusive; JMJD2A Tudor: 8.1%; TDP1 inh: -1.4%; HP1b chromo inh: 39.0%; Sfp PPTase inh: 3.5%; G9a block: 44.7µM*

Results for CCCN1CCc2cccc3c2C1Cc1ccc(O)c(O)c1-3 (stereo unspecified) ?
TDP1 inh: 4.9%; Sfp PPTase inh: 56.2µM*; G9a block: 1µM*

Results for O=C(O)Cn1cc(/C=C2\C(=O)NC(=O)N(Cc3ccco3)C2=O)c2ccccc21 ?
BAZ2B block: 70.8µM*; JMJD2A Tudor: 79.4µM*; HP1b chromo inh: -30.5%; Sfp PPTase inh: 28.2µM*; G9a block: 15.8µM*

Compound activity: PubChem, National Center for Advancing Translational Sciences (NCATS)
